Consider 36 molecules from PubChem BioAssay.

This assay is described as follows: compound effects on lung adenocarcinoma cell viability – A549, calcein-AM fluorescence, 48 h, basal, profiling panel (AID 1162). Note: test concentration not given here. To be noted: higher = more signal.
Turning to `COCCCNC(=O)[C@@]1(Sc2ccc(C)cc2)CC(=O)N(Cc2ccccc2)[C@@H]1c1ccc(CO)cc1I`, the z-score was 1.17.

Regarding `COC(=O)[C@H](C)NC(=O)CCC1CC(OC(=O)NCCc2ccc(F)cc2)CC2(CCCC(COC(=O)NCC(c3ccccc3)c3ccccc3)O2)O1` (stereo partly specified), the z-score is -0.0262.

Turning to `COc1ccccc1CN1C(=O)c2ccccc2[C@@H](C(=O)NCC(F)(F)F)[C@@H]1c1ccc(CO)cc1`, the z-score is 1.4.

Take `Cc1cc2c(c(=O)o1)[C@H](O)[C@H]1O[C@H]1C2=O`: the z-score was -0.728.

As to `CCN(CC)c1ccc(N2CC=CC34O[C@@H]5/C=C\CCC(C)OC(=O)C5[C@H]3C(=O)N(CCCO)[C@@H]4C2=O)cc1` (stereo partly specified), the z-score was 0.28.

With `O=C1O[C@@H](c2ccccc2)[C@@H](c2ccccc2)N2[C@@H](c3ccccc3OCCO)[C@]3(C(=O)Nc4ccc(C#CCCO)cc43)[C@@H](C(=O)O)[C@H]12`, the z-score is -0.622.

`COc1ccc([Si](C)(C)[C@@H]2[C@@H](CC(=O)N3CCC[C@H]3CO)O[C@]3(C(=O)N(Cc4cccc(N5CCC5=O)c4)c4ccccc43)[C@H]2C)cc1`: the z-score was -0.208.

Regarding `CC(C)(C)N1CC=CC23O[C@@H]4C=CCCOC(=O)C4[C@H]2C(=O)N(CCCCCO)[C@@H]3C1=O` (stereo partly specified), the z-score is -0.415.

Turning to `COc1cccc([C@@H]2Oc3ccc(Br)cc3C(=O)[C@H]2O)c1`, the z-score is 1.31.

On to `CO[C@H]1COC(=O)[C@@H]2CCCN2C(=O)CC=C[C@@H](C)[C@H](OC)COC(=O)CC=C[C@@H]1C`, for which the z-score was 0.346.

`CC(CCN1CCc2nc(-c3ccccc3)c(-c3ccccc3)cc2C1)=NO[C@H](C)c1cn([C@@H]2COC[C@H]2O)nn1`: the z-score is 1.9.

As for `COC(=O)[C@H]1COC(c2ccc(OCCCO)cc2)=N1`, the z-score is -0.283.

On to `O=C1[C@H]2[C@H]3[C@H](O)[C@H](O)CC(=NOC[C@@H](O)COCc4ccco4)[C@H]3CC[C@H]2C(=O)N1Cc1ccc2c(c1)OCO2`, for which the z-score was -0.259.

Consider `CC[C@@H](c1ccccc1)n1c(=O)n2n(c1=O)[C@H]1[C@H](O)[C@@H]3O[C@@H]3C(=NOCC=C(C)CCC=C(C)C)[C@H]1CC2`, for which the z-score is -0.821.

As for `C[C@@H](c1ccccc1)N1C(=O)[C@H]2[C@H]3[C@H](O)[C@H](O)CC(=NOC[C@@H](O)COCc4ccco4)[C@@H]3CC[C@H]2C1=O`, the z-score is 0.0517.

Turning to `CO[C@H]1O[C@H](CO)[C@@H](OC(=O)Nc2ccc3c(c2)OCO3)[C@H](OC(=O)Nc2ccccc2-c2ccccc2)[C@@H]1OC(=O)Nc1ccccc1-c1ccccc1`, the z-score is -0.89.

In the case of `NCCCCCNC(=O)[C@@H]1C[C@@H]2C(=O)N3CCC[C@H]3C(=O)N2[C@@H]1c1cccc(OCCO)c1`, the z-score is -0.323.

Consider `C[C@@H]1C=CCC(=O)OC[C@H](C)C(=O)N2CCC[C@H]2C(=O)OC1`, for which the z-score is -0.581.

On to `CCCC=C(CCC)[C@@H](NC(=O)c1ccc(-c2ccccc2)cc1)c1ccc(C(=O)OC)cc1`, for which the z-score was -1.34.

In the case of `CCOC(=O)[C@H](Cc1ccccc1)NC(=O)CCC1CC(OC(=O)NCc2ccc3c(c2)OCO3)CC2(CCCC(COC(=O)NCC3CCCCC3)O2)O1` (stereo partly specified), the z-score was 0.0417.

`COc1ccc(COC(=O)NN=C2C[C@@H](O)[C@@H](O)[C@@H]3[C@@H]4C(=O)N(c5ccc(F)cc5F)C(=O)[C@@H]4CC[C@@H]23)cc1`: the z-score is -0.102.

`CC(C)[C@@H](OCc1ccccc1)[C@H](C)C=NO[C@H](C)c1cn([C@H](CO)Cc2ccccc2)nn1`: the z-score was -0.22.

In the case of `COC(=O)[C@H](C)NC(=O)CCC1CC(OC(=O)NCc2cccc3ccccc23)CC2(CCCC(COC(=O)NCCc3ccc(Cl)cc3)O2)O1` (stereo partly specified), the z-score is 0.346.

Consider `COc1ccc(-c2nc3c(c4c2C[C@H](C)OC4)CN(CCC(C)C)CC3)cc1`, for which the z-score is 0.537.

Consider `O=C(NN=C1C[C@@H](O)[C@@H](O)[C@@H]2[C@@H]3C(=O)N(c4cccc(Oc5ccccc5)c4)C(=O)[C@@H]3CC[C@H]12)OCc1ccccc1`, for which the z-score is -0.207.

For the molecule `CCOC(=O)CCN1C(=O)[C@H]2[C@H]3[C@H](O)[C@H](O)CC(=NNC(=O)OCc4ccc(OC)cc4)[C@@H]3CC[C@H]2C1=O`, the z-score was -0.212.

For `CCN1C(=O)[C@H]2[C@H]3[C@H](O)C=CC(=O)[C@@H]3CC[C@H]2C1=O`, the z-score is 0.331.

On to `C=C(CCCC)C(=O)CC[C@@H](OC(C)=O)c1cccc(OCCO)c1`, for which the z-score is -0.985.

In the case of `O=C1C[C@]2(c3ccc([N+](=O)[O-])cc3)C(=O)N(CCN3CCOCC3)c3cc(CO)ccc3[C@H]2N1CC12CC3CC(CC(C3)C1)C2`, the z-score is -0.677.

On to `[N-]=[N+]=NCc1ccccc1[C@@H]1OC(c2ccc(OCCCO)cc2)=N[C@]1(Cc1ccccc1)C(=O)N1CCOCC1`, for which the z-score was 0.307.

For the molecule `CC(C)N1CC=CC23O[C@@H]4C=CCCOC(=O)C4[C@H]2C(=O)N(CCCCCCO)[C@@H]3C1=O` (stereo partly specified), the z-score was 0.647.

Regarding `CCCNC(=O)[C@@H]1c2ccccc2C(=O)N(Cc2ccccc2Cl)[C@H]1c1ccc(CO)cc1`, the z-score was 2.5.

For `CCN1C(=O)[C@H]2[C@H]3[C@H](O)[C@H](O)CC(=NOCc4ccccc4)[C@H]3CC[C@H]2C1=O`, the z-score is -0.803.

Take `C[C@H](c1ccccc1)N1C(=O)[C@H]2[C@H]3[C@H](O)[C@H](O)CC(=O)[C@@H]3CC[C@H]2C1=O`: the z-score is -0.311.

As to `COC(=O)C1=C(C)[C@@H](O)[C@@H](C)[C@H](c2c(OC)c(OC)c(C)c(OC)c2OC)O1`, the z-score is -0.501.

Take `CC(=O)OC[C@H]1O[C@H](CC=NOC[C@@H](C)[C@H](OCc2ccccc2)C(C)C)C=C[C@@H]1OC(C)=O`: the z-score was -0.878.
